Here are results for 36 compounds from PubChem BioAssay (NCATS).

Records with an inconclusive call do not appear. Activity calls are given as the source filed them. Unless noted, calls come from the whole dose curve.

A short description of test [1]: qHTS for Inhibitors of the Functional Ribonucleoprotein Complex (vRNP) of Lassa (LASV) Arenavirus: LASV Primary Screen - GLuc reporter signal (AID 1347082; calls by dose curve; tested in HEK293 reporter line; note: nearly all actives have a fitted effect of over 60% in size). A general note: Quantitative high-throughput screening tests each substance at several concentrations.
The nature of test [2]: qHTS for Inhibitors of the Functional Ribonucleoprotein Complex (vRNP) of Lassa (LASV) Arenavirus: Viability assay - alamar blue signal for LASV Primary Screen (AID 1347083; calls by dose curve; tested in HEK293 reporter line; note: nearly all actives have a fitted effect of over 80% in size).
Test [3] in a line: qHTS for Inhibitors of the Functional Ribonucleoprotein Complex (vRNP) of Lymphocytic Choriomeningitis Arenaviruses (LCMV): Viability assay - alamar blue signal for LCMV Primary Screen (AID 1347085; calls by dose curve; tested in HEK293 reporter line; note: nearly all actives have a fitted effect of over 80% in size).
Test [4] has as its target Nucleoprotein (Lymphocytic choriomeningitis virus (strain Armstrong)) (UniProt P09992). The test is described as follows: qHTS for Inhibitors of the Functional Ribonucleoprotein Complex (vRNP) of Lymphocytic Choriomeningitis Arenaviruses (LCMV): LCMV Primary Screen - GLuc reporter signal (AID 1347086). Note: nearly all actives have a fitted effect of over 70% in size.
Potency is the fitted concentration of half-maximal effect.

Nucleoprotein (Lymphocytic choriomeningitis virus (strain Armstrong)), sequence (P09992 whole entry, looked up): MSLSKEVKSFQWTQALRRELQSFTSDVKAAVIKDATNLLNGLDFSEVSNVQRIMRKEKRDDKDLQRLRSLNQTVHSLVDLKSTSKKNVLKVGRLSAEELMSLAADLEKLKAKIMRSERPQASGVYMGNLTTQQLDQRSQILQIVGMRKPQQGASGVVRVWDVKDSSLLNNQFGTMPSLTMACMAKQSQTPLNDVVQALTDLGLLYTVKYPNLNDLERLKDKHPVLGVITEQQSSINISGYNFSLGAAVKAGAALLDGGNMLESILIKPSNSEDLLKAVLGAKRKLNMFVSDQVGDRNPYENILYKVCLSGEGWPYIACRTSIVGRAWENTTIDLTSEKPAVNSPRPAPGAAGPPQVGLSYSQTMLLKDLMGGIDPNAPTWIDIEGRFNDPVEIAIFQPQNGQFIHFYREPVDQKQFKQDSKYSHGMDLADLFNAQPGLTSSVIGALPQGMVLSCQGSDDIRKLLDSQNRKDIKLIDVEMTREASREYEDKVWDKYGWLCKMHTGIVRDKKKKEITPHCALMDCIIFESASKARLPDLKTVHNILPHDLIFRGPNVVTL

Regarding `COC(=O)c1cccnc1`, the Potency entry in test [1], in test [2], in test [3] and in test [4] was “inactive” throughout.
With `CO[C@@]1(NC(=O)Cc2cccs2)C(=O)N2C(C(=O)O)=C(COC(N)=O)CS[C@@H]21`, the Potency entry in test [1], in test [2], in test [3] and in test [4] was “inactive” in each case.
As to `CN1CCC[C@@H]1c1cccnc1`, the Potency entry in test [1], in test [2], in test [3] and in test [4] was “inactive” in each case.
`O=C(CS(=O)Cc1ccco1)NC/C=C\COc1cc(CN2CCCCC2)ccn1` (centres undefined): the Potency result in test [1], in test [2], in test [3] and in test [4] was “inactive” each time.
On to `CN1CCN(C(=O)C2CCCCC2)CC1`, for which the Potency result in test [1], in test [2], in test [3] and in test [4] was “inactive” in each case.
As for `CC(=O)Nc1ncc([N+](=O)[O-])s1`, the Potency entry in test [1], in test [2], in test [3] and in test [4] was “inactive” each time.
As for `O=C(O)[C@@H]1[C@H]2C[C@H]3c4[nH]c5ccccc5c4CCN3C[C@@H]2CC[C@@H]1O`, the Potency entry in test [1], in test [2], in test [3] and in test [4] was “inactive” in each case.
Turning to `Cc1ccc(S(=O)(=O)NC(=O)NC2CCCCC2)cc1`, the Potency result in test [1], in test [2], in test [3] and in test [4] was “inactive” in each case.
For `CN1Cc2cc(C(=O)N3CCC(C4CCNCC4)CC3)ccc2NC(CC(=O)O)C1=O` (centres undefined), the Potency result in test [1], in test [2], in test [3] and in test [4] was “inactive” throughout.
Take `NC(=O)NC1N=C([O][Al])NC1=O` (centres undefined): the Potency entry in test [1], in test [2], in test [3] and in test [4] was “inactive” in each case.
As for `CCN(CC)CCNC(=O)COc1ccc(OC)cc1`, the Potency result in test [1], in test [2], in test [3] and in test [4] was “inactive” throughout.
In the case of `CCCC(O)C(CC)CO` (centres undefined), the Potency entry in test [1], in test [2], in test [3] and in test [4] was “inactive” in each case.
As for `CCCCC(CC)CNC(=O)CC(C)OC(=O)CCC(=O)O` (centres undefined), the Potency entry in test [1], in test [2], in test [3] and in test [4] was “inactive” each time.
As to `O=C(NCN1CCOCC1)c1cnccn1`, the Potency entry in test [1], in test [2], in test [3] and in test [4] was “inactive” each time.
Regarding `O=C(O)CCCCC(=O)O`, the Potency result in test [1], in test [2], in test [3] and in test [4] was “inactive” throughout.
`CC(=O)Nc1ccc(C(=O)O)cc1`: the Potency entry in test [1], in test [2], in test [3] and in test [4] was “inactive” throughout.
In the case of `OCCOCCN1CCN(C2=Nc3ccccc3Sc3ccccc32)CC1`, the Potency entry in test [1], in test [2], in test [3] and in test [4] was “inactive” in each case.
In the case of `COc1ccc(C2CNC(=O)C2)cc1OC1CCCC1` (centres undefined), the Potency entry in test [1], in test [2], in test [3] and in test [4] was “inactive” each time.
`O=C(OCCN1CCOCC1)c1cccnc1Nc1cccc(C(F)(F)F)c1`: the Potency entry in test [1], in test [2], in test [3] and in test [4] was “inactive” throughout.
As for `COc1ccc2nc(SCc3ncc(C)c(OC)c3C)[nH]c2c1`, the Potency entry in test [1], in test [2], in test [3] and in test [4] was “inactive” in each case.
As for `CC(=O)OCC(=O)[C@@]1(O)CC[C@H]2[C@@H]3CCC4=CC(=O)CC[C@]4(C)[C@H]3C(=O)C[C@@]21C`, the Potency result in test [1], in test [2], in test [3] and in test [4] was “inactive” each time.
As to `COc1cc(C(=O)NC2CCCNC2)cc(OC)c1OC` (centres undefined), the Potency result in test [1], in test [2], in test [3] and in test [4] was “inactive” throughout.
For `CC(C)C[C@H]1C(=O)N2CCC[C@H]2[C@]2(O)O[C@](NC(=O)[C@@H]3C=C4c5cccc6[nH]c(Br)c(c56)C[C@H]4N(C)C3)(C(C)C)C(=O)N12`, the Potency entry in test [1], in test [2], in test [3] and in test [4] was “inactive” throughout.
As for `C[C@]12C=CC(=O)C=C1CC[C@@H]1[C@@H]2[C@@H](O)C[C@@]2(C)[C@H]1CC[C@]2(O)C(=O)CO`, the Potency entry in test [1], in test [2], in test [3] and in test [4] was “inactive” each time.
`OCCc1ccccc1`: the Potency result in test [1], in test [2], in test [3] and in test [4] was “inactive” throughout.
Turning to `CCN1CCCC1CNC(=O)c1cc(S(=O)(=O)CC)c(N)cc1OC` (centres undefined), the Potency result in test [1], in test [2], in test [3] and in test [4] was “inactive” each time.
For the compound `COc1ccc2c(c1)CCCC2=O`, the Potency entry in test [1], in test [2], in test [3] and in test [4] was “inactive” each time.
With `Cc1cc(=O)c2c(O)c3c(O)cc(=O)c4c3c3c(cc(O)c1c23)C(C)(C)C=4O`, the Potency result in test [1], in test [2], in test [3] and in test [4] was “inactive” in each case.
For the compound `O=c1[nH]cnc2[nH]ncc12`, the Potency result in test [1], in test [2], in test [3] and in test [4] was “inactive” throughout.
Regarding `Cc1cnc(NS(=O)(=O)c2ccc(N)cc2)nc1`, the Potency entry in test [1], in test [2], in test [3] and in test [4] was “inactive” in each case.
In the case of `C[C@@H]1O[C@@H](O[C@H]2CC[C@@]3(C)[C@H](CC[C@@H]4[C@H]3C[C@@H](O)[C@]3(C)[C@@H](C5=CC(=O)OC5)CC[C@]43O)C2)C[C@H](O)[C@@H]1O[C@H]1C[C@H](O)[C@H](O[C@H]2C[C@H](O)[C@@H](O)[C@@H](C)O2)[C@H](C)O1` (stereo in doubt), the Potency was 559 nM (active) in test [1], 352 nM (active) in test [2], 396 nM (active) in test [3] and 444 nM (active) in test [4].
Regarding `C[C@@H]1C[C@H]2[C@@H]3C[C@H](F)C4=CC(=O)C=C[C@]4(C)[C@@]3(F)[C@@H](O)C[C@]2(C)[C@@]1(O)C(=O)CO`, the Potency result in test [1], in test [2], in test [3] and in test [4] was “inactive” throughout.
On to `COc1cc(OC)nc(O[C@H](C(=O)O)C(OC)(c2ccccc2)c2ccccc2)n1`, for which the Potency result in test [1], in test [2], in test [3] and in test [4] was “inactive” each time.
Consider `CN1C[C@@H]2C[C@H]1CN2c1cc2c(cc1F)c(=O)c(C(=O)O)cn2C1CC1`, for which the Potency entry in test [1], in test [2], in test [3] and in test [4] was “inactive” throughout.
Turning to `COc1ccccc1N1CCN(CCCCNC(=O)c2ccc(-c3ccc(C(C)=O)cc3)cc2)CC1`, the Potency entry in test [1], in test [2], in test [3] and in test [4] was “inactive” throughout.
As for `Cc1nnc(NS(=O)(=O)c2ccc(N)cc2)s1`, the Potency result in test [1], in test [2], in test [3] and in test [4] was “inactive” throughout.
